In all, about 48,000 compounds went through this assay and about 13,000 (27%) showed an effect of 50% or more. This is one part of the list.
Test system: Wolbachia pipientis
Assay: Anti-Wolbachia Cell-Based Screen
Type: functional
Design: scale not given: in the data most compounds retested in dose-response had high values
Conditions: 5 µM

Row | SMILES | Percent Effect [%]
1 | CN(Cc1cnn(C)c1)C(=O)CN1CCCCC1Cn1cncn1 (stereo unspecified) | -1.261
2 | Cc1nnc(NCc2cccnc2N(C)C)c(C#N)c1C | -6.334
3 | CCOc1ccccc1-n1c(CNC)n[nH]c1=O | -1.505
4 | Cc1csc(CNC(=O)CCCc2cccs2)n1 | 21.24
5 | COCCn1ccc(NC(=O)Nc2ccccc2)n1 | 3.766
6 | O=C(O)c1ccnc(-c2ccnc(COc3cccc(F)c3)n2)c1 | -102.4
7 | COc1cc(C)ccc1OCC(=O)NS(=O)(=O)c1cc(F)ccc1F | 4.965
8 | CC(C)=CCN1CCC2(CC1)c1ccccc1[C@@H](N1CCSCC1)[C@@H]2O | 17.95
9 | c1nc(N2CCCCC2Cn2cncn2)c2sccc2n1 (stereo unspecified) | 0.3831
10 | Cc1ccc(CN2CCOCC3(CCN(Cc4cccs4)C3)C2)o1.O=C(O)C(F)(F)F.O=C(O)C(F)(F)F (stereo unspecified) | 110.5
11 | CCCS(=O)(=O)N1C[C@@H](Oc2ccccn2)[C@H]2OCCC[C@H]21.O=C(O)C(F)(F)F | 4.768
12 | Cc1ccc(NC(=O)N(C)C)c(C(=O)OCC(=O)NC(C)C(C)C)c1 (stereo unspecified) | -0.8117
13 | COCCN(CCOC)Cc1nc2c(cnn2C)c(=O)[nH]1 | 107.8
14 | CCc1cnc2c(c1Nc1ccc3c(c1)OCO3)c(=O)n(C)c(=O)n2C | 105.3
15 | CN(C)CCCn1ccnc1C1CCN(c2cccc(C(=O)O)n2)CC1 | -0.5716
16 | COc1ccc(-n2nnc(C(=O)NCC3CCCCC3)n2)cc1 | -6.383
17 | Cc1cc(C(F)(F)F)cc(=O)n1Cc1nc(C(C)C)no1 | 99.71
18 | O=c1c(CN2CCOCC2)coc2ccc(Cl)cc12 | 14.49
19 | CN(Cc1cnn(C)c1)C(=O)c1ccnc(OC2CCC2)c1 | -14.79
20 | Cc1noc(C)c1CN(C)Cc1nc(N)c2ccccc2n1 | -15.35
21 | C[C@]1(O)CCN(Cc2c[nH]cn2)C[C@@H]1Oc1cccc(F)c1 | 125.6
22 | CCCc1noc(CN2CCCC2c2c(C)nn(C)c2OC)n1 (stereo unspecified) | -3.307

Row | SMILES | Percent Effect [%]
23 | O=C(O)C(F)(F)F.c1cnc(N2CCO[C@H]3CN(Cc4csnn4)C[C@H]32)cn1 | 6.84
24 | Cn1cc(CN2CCn3cnc(COCC4CC4)c3C2)cn1.O=C(O)C(F)(F)F | 8.69
25 | CCc1noc(C(C)N(C)CC(=O)Nc2cccc(C)n2)n1 (stereo unspecified) | 0.4126
26 | Cc1cc(CNc2ccnn2CC(C)C)ccc1-n1cncn1 | -23.25
27 | CCOc1c(Br)cc(CNCCc2nnc3n2CCCCC3)cc1OC.Cl | 15.42
28 | Cc1nsc(C(=O)N2CCc3ccccc3C2)n1 | 14.75
29 | COCCN(C)CC1CCCN1S(=O)(=O)c1cccc(F)c1F (stereo unspecified) | -7.612
30 | CC(C)CCN1CCNC(=O)C1CC(=O)N1CCc2sccc2C1 (stereo unspecified) | -6.453
31 | CC(C)(C)C(=O)N1C[C@H](c2ccsc2)[C@H]2CN(C3CCCCC3)CC[C@H]21.Cl | 142.3
32 | CSCC(C)N(C)C(=O)c1nn(-c2ccc(F)cc2C)cc1O (stereo unspecified) | 188.7
33 | CCc1nnc(C2Cc3ccccc3CN2Cc2nc(C)no2)o1 (stereo unspecified) | 88.09
34 | CC(C)c1ccc(CN2CCN(C(=O)c3cc(C4CC4)[nH]n3)CC2)cc1 | 100.6
35 | CN(Cc1ccco1)Cc1cnc2n1CCN(c1ncccn1)CC2.O=C(O)C(F)(F)F | 6.885
36 | Cc1nc(C)c(C(=O)N2CCCc3c(F)ccc(F)c32)o1 | -4.238
37 | O=C(c1ccno1)N1CC(c2nc(-c3ccco3)no2)C1 | 0.6255
38 | Cc1ccsc1CN(C)Cn1nccc1-c1cccnc1 | 34.48
39 | CCNc1cc2c(nn1)CCN(C(=O)C1COc3ccccc3O1)C2 (stereo unspecified) | -8.562
40 | OCC(CO)Nc1ccc2c(Cl)ccc(Cl)c2n1 | 1.659
41 | Cn1nc(C2CCCN(Cc3ccsc3)C2)c2nccnc21 (stereo unspecified) | -5.788
42 | O=C(c1cn(CCN2CCCCC2)nn1)N1CCCCO1 | -10.33
43 | O=C(C1CC=CC1)N1C[C@@H]2[C@@H](C1)OCC(=O)N2Cc1cccnc1 | -8.253
44 | O=C(Nc1ccccc1CCc1ccccn1)NC1CCOCC1 | -7.389

Row | SMILES | Percent Effect [%]
45 | NC(=O)CCC(=O)N1CCc2[nH]nc(-c3ccc4c(c3)OCO4)c2C1 | -2.811
46 | CCc1ccc(S(=O)(=O)Nc2cc(OC)c(OC)cc2C(=O)O)s1 | -0.559
47 | CC(=O)N1CCOCC2(C1)CN(S(C)(=O)=O)CCO2 (stereo unspecified) | -9.255
48 | CCN(CC)c1ncccc1CNCc1cc2ccccc2s1 | 111.2
49 | Cn1ccnc1C1CCN(CCN2CCOCC2)CC1 | -3.118
50 | CCO[C@@H]1CCN(C(=O)c2ccnnc2)[C@@H]1Cc1cnn(C)c1 | -9.757
51 | CCOC(=O)C(C)Nc1cccc(COCc2ccco2)c1 (stereo unspecified) | 114.3
52 | OC(CNCCn1cccn1)COc1cccc(C(F)(F)F)c1 (stereo unspecified) | 6.446
53 | CC(=O)Nn1c(C)cc(CN2CCCN(Cc3ccncc3)CC2)c1C | 19.43
54 | Cl.O=C(NCc1ccc(Cl)cc1)N1CCN(CC(O)C2CC2)CC1 (stereo unspecified) | 116
55 | CC(C)(C)NC(=O)Cn1c(=O)n(Cc2ccco2)c2ncccc21 | 95.67
56 | CCN1CCO[C@@H]2CN(C(=O)c3cocn3)C[C@@H]2C1.O=C(O)C(F)(F)F | -9.016
57 | Cc1nc(N2CCOCC2)nc2c1CCN(Cc1ccsc1)CC2.O=C(O)C(F)(F)F | -7.325
58 | Cc1cnc(C(=O)N2C[C@H]3CN(Cc4nccs4)C[C@H]3C2)cn1 | 103.8
59 | NS(=O)(=O)c1ccc(CC(=O)N2CCCC(n3cccn3)C2)cc1 (stereo unspecified) | -6.435
60 | Cc1ccccc1CC(=O)NCCNc1nccc(C(F)(F)F)n1 | -4.75
61 | CCc1ccc(O)c(C(=O)NC2CCN(Cc3ccncc3)CC2)c1 | 19.96
62 | O=C(c1ccco1)N1Cc2cnn(CC3CC3)c2C(COCC2CC2)C1 (stereo unspecified) | 105.1
63 | CN(C)CCN1CCO[C@H]2CN(C(=O)N(C)C)C[C@H]21.O=C(O)C(F)(F)F.O=C(O)C(F)(F)F | 6.005
64 | CC(Oc1cccc(F)c1)C(=O)N(CC(N)=O)C1CCCC1 (stereo unspecified) | -28.68
65 | CCS(=O)(=O)N1C[C@@H](O)[C@H](N(C)Cc2ccc(F)cc2)C1 | 127.5
66 | CN(C)S(=O)(=O)N1CC(c2nc(-c3ccsc3)no2)C1 | -5.352
